Reference: the supplement of paper PMC10849652
About 8,800 targets were measured; listed, in parts, are those with a hit and a random draw of the rest. About 0.5% of all pairs of compound and target were hits.

Assays:
Assay in all cases: log2 fold change, soluble protein after heating vs DMSO (PISA); higher = thermal stabilisation; K562 lysate, 10 uM; active = over 0.2 and 3.5 SD of the protein, either way, in both replicates (recomputed)
vemurafenib = compound: CCCS(=O)(=O)Nc1ccc(F)c(C(=O)c2c[nH]c3ncc(-c4ccc(Cl)cc4)cc23)c1F [vemurafenib]
Summary of the method: (§1)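 Log-two fold change in thermal stability relative to solvent controls is reported from duplicates. For each sample, crude K562 extract from dounce-homogenised pellets in PBS pH 7.4 with 1 mM MgCl2, at 1 mg/mL protein, was treated with 10 μM compound for 30 min. Aliquots heated for 3 min across 48°C-58°C were pooled, brought to 0.5% NP-40 at 4°C and cleared at 21,000xg for 90 min. The supernatant was quantified by TMTpro 16plex LC-MS/MS with channel sums equalised.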

[1] = compound: CCCS(=O)(=O)Nc1ccc(F)c(C(=O)c2c[nH]c3ncc(Cl)cc23)c1F
Summary of the method: as §1

barasertib = compound: CCN(CCCOc1ccc2c(Nc3cc(CC(=O)Nc4cccc(F)c4)[nH]n3)ncnc2c1)CCOP(=O)(O)O [barasertib]
Summary of the method: as §1

[2] = compound: CC[C@@H]1C(=O)N(C)c2cnc(Nc3ccc(C(=O)NC4CCN(C)CC4)cc3OC)nc2N1C1CCCC1
Summary of the method: as §1

volasertib = compound: CC[C@@H]1C(=O)N(C)c2cnc(Nc3ccc(C(=O)N[C@H]4CC[C@H](N5CCN(CC6CC6)CC5)CC4)cc3OC)nc2N1C(C)C [volasertib]
Summary of the method: as §1

[3] = compound: CCn1c(C(=O)N(C2CC2)C2CC2)cc2c3c(ncn3C)c(Nc3cc(C)n(C)n3)nc21
Summary of the method: as §1

[4] = compound: CCn1cc(-c2ccnc3[nH]c(-c4cccc(CN(C)C)c4)cc23)c(-c2ccc(NC(=O)N(C)C)cc2)n1
Summary of the method: as §1

[5] = compound: CN1CCC(CNc2ccc3ncc(-c4cccc(OC(F)(F)F)c4)n3n2)CC1
Summary of the method: as §1

saracatinib = compound: CN1CCN(CCOc2cc(OC3CCOCC3)c3c(Nc4c(Cl)ccc5c4OCO5)ncnc3c2)CC1 [saracatinib]
Summary of the method: as §1

sotrastaurin = compound: CN1CCN(c2nc(C3=C(c4c[nH]c5ccccc45)C(=O)NC3=O)c3ccccc3n2)CC1 [sotrastaurin]
Summary of the method: as §1

alvocidib = compound: CN1CC[C@H](c2c(O)cc(O)c3c(=O)cc(-c4ccccc4Cl)oc23)[C@H](O)C1 [alvocidib]
Summary of the method: as §1

Tubastatin A = compound: CN1CCc2c(c3ccccc3n2Cc2ccc(C(=O)NO)cc2)C1 [Tubastatin A]
Summary of the method: as §1

[6] = compound: CNC(=O)C1=CC=CC=C1NC2=NC(=NC=C2Cl)NC3=C(C=C(C=C3)N4CCOCC4)OC
Summary of the method: as §1

defactinib = compound: CNC(=O)c1ccc(Nc2ncc(C(F)(F)F)c(NCc3nccnc3N(C)S(C)(=O)=O)n2)cc1 [defactinib]
Summary of the method: as §1

[7] = compound: CNc1nc(-c2ccc3c(N)n[nH]c3c2)cc(N2C[C@@H](C(=O)NC3CCCCC3)CC[C@H]2C)n1
Summary of the method: as §1

encorafenib = compound: COC(=O)N[C@@H](C)CNc1nccc(-c2cn(C(C)C)nc2-c2cc(Cl)cc(NS(C)(=O)=O)c2F)n1 [encorafenib]
Summary of the method: as §1

[8] = compound: COC(=O)[C@H](CCSC)NC(=O)C1=C(C=C(C=C1)NC[C@H](CS)N)C2=CC=CC=C2
Summary of the method: as §1

alisertib = compound: COc1cc(Nc2ncc3c(n2)-c2ccc(Cl)cc2C(c2c(F)cccc2OC)=NC3)ccc1C(=O)O [alisertib]
Summary of the method: as §1

[9] = compound: COc1cc2nc(-c3cc(F)ccc3O)nc(N[C@@H]3CNC[C@H]3C(C)(C)O)c2cc1OC
Summary of the method: as §1

gefitinib = compound: COc1cc2ncnc(Nc3ccc(F)c(Cl)c3)c2cc1OCCCN1CCOCC1 [gefitinib]
Summary of the method: as §1

Measured: log2 fold change

HMGCS1 (UniProt Q01581)
Sequence of UniProt Q01581 (Q01581 whole entry, looked up): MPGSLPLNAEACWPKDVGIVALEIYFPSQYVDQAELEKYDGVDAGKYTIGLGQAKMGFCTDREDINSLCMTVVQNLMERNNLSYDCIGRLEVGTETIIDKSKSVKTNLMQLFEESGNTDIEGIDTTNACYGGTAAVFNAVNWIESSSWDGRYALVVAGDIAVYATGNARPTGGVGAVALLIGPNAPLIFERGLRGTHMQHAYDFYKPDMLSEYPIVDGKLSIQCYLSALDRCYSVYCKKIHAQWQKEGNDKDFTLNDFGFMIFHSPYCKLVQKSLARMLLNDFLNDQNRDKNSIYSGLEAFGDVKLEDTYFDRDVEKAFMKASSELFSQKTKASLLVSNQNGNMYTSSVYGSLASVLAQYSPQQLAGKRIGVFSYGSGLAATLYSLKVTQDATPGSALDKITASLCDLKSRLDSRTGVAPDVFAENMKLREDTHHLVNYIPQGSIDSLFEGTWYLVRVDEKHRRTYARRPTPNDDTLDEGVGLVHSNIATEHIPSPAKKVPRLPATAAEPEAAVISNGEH
inactive: vemurafenib 0.008 | [1] -0.009 | barasertib -0.038 | [2] -0.003 | volasertib -0.017 | [3] 0.014 | [4] -0.005 | [5] 0.009 | saracatinib 0.004 | sotrastaurin -0.014 | alvocidib 0.021 | Tubastatin A -0.073 | [6] 0.004 | defactinib -0.011 | [7] 0.006 | encorafenib -0.021 | [8] 0.078 | alisertib 0.012 | [9] -0.002 | gefitinib 0.013

GMDS (UniProt O60547)
Sequence of UniProt O60547 (O60547 whole entry, looked up): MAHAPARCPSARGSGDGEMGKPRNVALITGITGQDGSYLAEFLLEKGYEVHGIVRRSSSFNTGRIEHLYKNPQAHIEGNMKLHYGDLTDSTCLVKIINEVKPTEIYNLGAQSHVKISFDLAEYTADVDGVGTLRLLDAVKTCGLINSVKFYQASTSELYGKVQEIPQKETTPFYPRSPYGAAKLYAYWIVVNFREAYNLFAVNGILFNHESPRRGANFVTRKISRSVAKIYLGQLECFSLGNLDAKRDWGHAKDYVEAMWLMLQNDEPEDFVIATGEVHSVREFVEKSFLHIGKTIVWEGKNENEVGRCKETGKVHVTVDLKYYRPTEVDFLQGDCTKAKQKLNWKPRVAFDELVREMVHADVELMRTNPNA
inactive: vemurafenib 0.057 | [1] 0.012 | barasertib 0.027 | [2] -0.088 | volasertib -0.034 | [3] -0.023 | [4] 0.019 | [5] 0.042 | saracatinib -0.033 | sotrastaurin 0.019 | alvocidib 0.036 | Tubastatin A -0.057 | [6] -0.017 | defactinib 0.042 | [7] 0.003 | encorafenib -0.059 | [8] 0.123 | alisertib 0.016 | [9] 0.023 | gefitinib -0.012

GOLPH3 (UniProt Q9H4A6)
active: [8] -0.6
inactive: vemurafenib -0.007 | [1] 0.015 | barasertib 0.036 | [2] -0.016 | volasertib -0.041 | [3] 0.018 | [4] -0.029 | [5] -0.103 | saracatinib 0.021 | sotrastaurin -0.053 | alvocidib 0.001 | Tubastatin A -0.123 | [6] 0.075 | defactinib 0.015 | [7] -0.1 | encorafenib 0.051 | alisertib -0.018 | [9] -0.024 | gefitinib -0.011

HSPB1 (UniProt P04792)
inactive: vemurafenib -0.001 | [1] -0.003 | barasertib 0.019 | [2] 0.008 | volasertib -0.02 | [3] 0.01 | [4] 0.005 | [5] -0.042 | saracatinib 0.024 | sotrastaurin 0.005 | alvocidib 0.003 | Tubastatin A -0.023 | [6] -0.003 | defactinib 0 | [7] -0.036 | encorafenib -0.001 | [8] 0.025 | alisertib 0.012 | [9] 0.009 | gefitinib -0.012

HDAC6 (UniProt Q9UBN7)
Sequence of UniProt Q9UBN7 (Q9UBN7 whole entry, looked up): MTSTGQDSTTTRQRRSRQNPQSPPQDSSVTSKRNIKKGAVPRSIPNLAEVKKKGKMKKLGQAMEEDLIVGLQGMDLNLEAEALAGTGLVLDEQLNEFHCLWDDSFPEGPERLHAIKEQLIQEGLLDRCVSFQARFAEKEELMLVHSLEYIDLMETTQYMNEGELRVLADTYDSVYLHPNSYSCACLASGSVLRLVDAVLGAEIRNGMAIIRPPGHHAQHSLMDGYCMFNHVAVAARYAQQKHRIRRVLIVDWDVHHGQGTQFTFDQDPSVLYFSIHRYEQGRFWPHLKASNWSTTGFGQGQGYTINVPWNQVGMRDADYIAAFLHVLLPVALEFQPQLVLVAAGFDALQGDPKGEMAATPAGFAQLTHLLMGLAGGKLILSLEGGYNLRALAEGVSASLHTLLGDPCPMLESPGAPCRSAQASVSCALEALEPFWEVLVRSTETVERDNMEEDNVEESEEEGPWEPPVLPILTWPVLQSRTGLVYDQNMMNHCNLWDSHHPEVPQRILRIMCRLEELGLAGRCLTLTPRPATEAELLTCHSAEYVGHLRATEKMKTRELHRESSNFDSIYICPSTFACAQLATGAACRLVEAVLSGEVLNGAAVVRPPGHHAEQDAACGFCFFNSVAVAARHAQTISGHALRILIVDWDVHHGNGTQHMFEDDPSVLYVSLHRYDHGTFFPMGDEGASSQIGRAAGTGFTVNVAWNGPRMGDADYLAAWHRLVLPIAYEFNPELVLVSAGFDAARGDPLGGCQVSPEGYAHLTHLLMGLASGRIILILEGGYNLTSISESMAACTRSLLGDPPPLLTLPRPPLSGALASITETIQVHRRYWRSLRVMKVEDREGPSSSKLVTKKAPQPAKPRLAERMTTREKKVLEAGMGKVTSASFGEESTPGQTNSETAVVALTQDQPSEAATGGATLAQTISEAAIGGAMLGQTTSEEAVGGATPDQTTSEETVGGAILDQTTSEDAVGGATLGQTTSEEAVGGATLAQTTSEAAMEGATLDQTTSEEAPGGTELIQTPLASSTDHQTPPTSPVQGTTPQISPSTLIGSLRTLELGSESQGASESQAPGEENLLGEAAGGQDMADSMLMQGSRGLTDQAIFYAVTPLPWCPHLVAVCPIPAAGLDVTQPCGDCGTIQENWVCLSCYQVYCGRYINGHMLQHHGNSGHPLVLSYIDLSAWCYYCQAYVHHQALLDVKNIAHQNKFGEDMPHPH
inactive: vemurafenib -0.02 | [1] 0.01 | barasertib -0.017 | [2] -0.035 | volasertib -0.047 | [3] -0.023 | [4] 0.073 | [5] -0.011 | saracatinib -0.011 | sotrastaurin 0.008 | alvocidib -0.006 | Tubastatin A 0.11 | [6] -0.015 | defactinib -0.003 | [7] -0.013 | encorafenib -0.017 | [8] 0.06 | alisertib 0.013 | [9] 0.001 | gefitinib -0.012

IL18R1 (UniProt Q13478)
inactive: vemurafenib 0.074 | [1] -0.026 | barasertib 0.061 | [2] 0.087 | volasertib 0.044 | [3] -0.184 | [4] -0.284 | [5] 0.085 | saracatinib 0.023 | sotrastaurin -0.064 | alvocidib -0.148 | Tubastatin A 0.008 | [6] -0.106 | defactinib -0.322 | [7] 0.056 | encorafenib 0.116 | [8] 0.142 | alisertib -0.098 | [9] -0.014 | gefitinib -0.039

GRK2 (UniProt P25098)
Sequence of UniProt P25098 (P25098 whole entry, looked up): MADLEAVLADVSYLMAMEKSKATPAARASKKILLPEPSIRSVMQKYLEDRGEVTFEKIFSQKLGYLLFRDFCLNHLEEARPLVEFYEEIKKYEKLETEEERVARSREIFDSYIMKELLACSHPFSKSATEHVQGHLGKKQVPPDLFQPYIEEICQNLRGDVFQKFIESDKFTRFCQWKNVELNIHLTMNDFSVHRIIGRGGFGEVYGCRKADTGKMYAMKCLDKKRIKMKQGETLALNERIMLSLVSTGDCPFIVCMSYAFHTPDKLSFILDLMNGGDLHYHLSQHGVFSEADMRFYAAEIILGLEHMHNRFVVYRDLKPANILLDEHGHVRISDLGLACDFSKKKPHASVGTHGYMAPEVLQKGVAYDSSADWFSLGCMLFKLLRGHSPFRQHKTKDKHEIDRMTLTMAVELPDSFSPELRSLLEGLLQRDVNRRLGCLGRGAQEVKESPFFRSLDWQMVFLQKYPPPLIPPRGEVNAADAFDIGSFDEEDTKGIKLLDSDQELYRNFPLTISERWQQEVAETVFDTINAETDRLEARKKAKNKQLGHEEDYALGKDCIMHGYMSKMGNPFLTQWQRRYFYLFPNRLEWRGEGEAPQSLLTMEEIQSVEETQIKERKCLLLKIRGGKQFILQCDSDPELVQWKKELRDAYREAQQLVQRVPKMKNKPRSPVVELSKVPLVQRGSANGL
inactive: vemurafenib -0.019 | [1] 0.016 | barasertib -0.006 | [2] -0.08 | volasertib -0.05 | [3] 0.003 | [4] -0.054 | [5] -0.016 | saracatinib -0.009 | sotrastaurin 0.01 | alvocidib 0.001 | Tubastatin A -0.08 | [6] 0.068 | defactinib 0.106 | [7] 0.044 | encorafenib 0.001 | [8] 0.086 | alisertib -0.042 | [9] 0.066 | gefitinib -0.041

KBTBD4 isoform 2 (UniProt Q9NVX7)
Sequence of UniProt Q9NVX7 (Q9NVX7 whole entry, looked up): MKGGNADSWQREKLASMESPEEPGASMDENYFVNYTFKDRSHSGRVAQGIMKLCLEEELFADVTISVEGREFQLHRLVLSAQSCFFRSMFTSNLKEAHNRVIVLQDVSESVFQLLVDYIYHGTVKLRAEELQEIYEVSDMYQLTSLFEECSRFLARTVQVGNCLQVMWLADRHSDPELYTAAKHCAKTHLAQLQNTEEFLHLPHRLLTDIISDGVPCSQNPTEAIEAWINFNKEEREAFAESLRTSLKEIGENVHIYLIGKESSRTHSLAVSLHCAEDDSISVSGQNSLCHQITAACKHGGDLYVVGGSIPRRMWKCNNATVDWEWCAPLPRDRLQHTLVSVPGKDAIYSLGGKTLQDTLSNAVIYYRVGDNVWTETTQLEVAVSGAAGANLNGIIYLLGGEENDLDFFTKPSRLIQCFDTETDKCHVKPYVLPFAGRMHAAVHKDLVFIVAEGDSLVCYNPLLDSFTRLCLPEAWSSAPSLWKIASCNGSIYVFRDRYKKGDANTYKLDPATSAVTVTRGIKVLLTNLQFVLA
inactive: vemurafenib 0 | [1] 0.021 | barasertib 0.013 | [2] 0.063 | volasertib -0.022 | [3] 0.031 | [4] -0.04 | [5] -0.032 | saracatinib 0.086 | sotrastaurin 0.032 | alvocidib -0.064 | Tubastatin A -0.048 | [6] -0.016 | defactinib 0.024 | [7] 0.193 | encorafenib 0.048 | [8] -0.08 | alisertib -0.098 | [9] -0.046 | gefitinib 0.121

GIT1 (UniProt Q9Y2X7)
Sequence of UniProt Q9Y2X7 (Q9Y2X7 whole entry, looked up): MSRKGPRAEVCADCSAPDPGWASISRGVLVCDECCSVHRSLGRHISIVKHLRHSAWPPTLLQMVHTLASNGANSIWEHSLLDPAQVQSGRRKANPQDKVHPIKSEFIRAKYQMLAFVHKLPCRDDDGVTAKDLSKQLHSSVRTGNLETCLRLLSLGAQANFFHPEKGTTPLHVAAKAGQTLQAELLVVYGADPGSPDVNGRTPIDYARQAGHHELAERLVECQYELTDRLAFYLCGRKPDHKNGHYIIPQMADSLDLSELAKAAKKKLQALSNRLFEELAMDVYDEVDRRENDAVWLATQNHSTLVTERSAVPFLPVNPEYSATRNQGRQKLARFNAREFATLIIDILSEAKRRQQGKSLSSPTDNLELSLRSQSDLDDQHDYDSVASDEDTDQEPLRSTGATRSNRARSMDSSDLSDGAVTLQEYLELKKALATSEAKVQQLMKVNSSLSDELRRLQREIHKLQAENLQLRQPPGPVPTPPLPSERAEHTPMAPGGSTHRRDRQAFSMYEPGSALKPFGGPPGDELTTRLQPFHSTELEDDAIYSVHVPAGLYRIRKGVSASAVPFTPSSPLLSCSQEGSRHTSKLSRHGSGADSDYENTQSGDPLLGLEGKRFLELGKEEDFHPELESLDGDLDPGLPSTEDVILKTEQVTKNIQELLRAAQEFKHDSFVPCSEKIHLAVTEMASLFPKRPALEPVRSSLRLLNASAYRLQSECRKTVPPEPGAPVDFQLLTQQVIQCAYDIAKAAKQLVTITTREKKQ
inactive: vemurafenib -0.073 | [1] 0.028 | barasertib -0.008 | [2] -0.044 | volasertib -0.043 | [3] -0.007 | [4] 0.132 | [5] 0.046 | saracatinib 0 | sotrastaurin 0.012 | alvocidib 0.015 | Tubastatin A -0.04 | [6] 0.022 | defactinib 0.023 | [7] -0.084 | encorafenib 0.002 | [8] 0.026 | alisertib 0.05 | [9] -0.011 | gefitinib -0.031

ILK (UniProt Q13418)
inactive: vemurafenib 0.029 | [1] -0.024 | barasertib 0.059 | [2] -0.03 | volasertib -0.072 | [3] 0.016 | [4] -0.034 | [5] -0.019 | saracatinib 0.011 | sotrastaurin -0.002 | alvocidib 0.002 | Tubastatin A -0.084 | [6] -0.002 | defactinib -0.026 | [7] -0.061 | encorafenib -0.032 | [8] 0.038 | alisertib 0.007 | [9] -0.04 | gefitinib 0.013

HDAC2 (UniProt Q92769)
inactive: vemurafenib -0.025 | [1] 0.035 | barasertib 0.009 | [2] -0.012 | volasertib -0.009 | [3] 0.002 | [4] -0.052 | [5] 0.055 | saracatinib 0.02 | sotrastaurin -0.024 | alvocidib -0.01 | Tubastatin A -0.012 | [6] -0.007 | defactinib 0.006 | [7] 0.003 | encorafenib -0.006 | [8] 0.007 | alisertib 0.002 | [9] 0 | gefitinib 0.013

HACE1 (UniProt Q8IYU2)
Sequence of UniProt Q8IYU2 (Q8IYU2 whole entry, looked up): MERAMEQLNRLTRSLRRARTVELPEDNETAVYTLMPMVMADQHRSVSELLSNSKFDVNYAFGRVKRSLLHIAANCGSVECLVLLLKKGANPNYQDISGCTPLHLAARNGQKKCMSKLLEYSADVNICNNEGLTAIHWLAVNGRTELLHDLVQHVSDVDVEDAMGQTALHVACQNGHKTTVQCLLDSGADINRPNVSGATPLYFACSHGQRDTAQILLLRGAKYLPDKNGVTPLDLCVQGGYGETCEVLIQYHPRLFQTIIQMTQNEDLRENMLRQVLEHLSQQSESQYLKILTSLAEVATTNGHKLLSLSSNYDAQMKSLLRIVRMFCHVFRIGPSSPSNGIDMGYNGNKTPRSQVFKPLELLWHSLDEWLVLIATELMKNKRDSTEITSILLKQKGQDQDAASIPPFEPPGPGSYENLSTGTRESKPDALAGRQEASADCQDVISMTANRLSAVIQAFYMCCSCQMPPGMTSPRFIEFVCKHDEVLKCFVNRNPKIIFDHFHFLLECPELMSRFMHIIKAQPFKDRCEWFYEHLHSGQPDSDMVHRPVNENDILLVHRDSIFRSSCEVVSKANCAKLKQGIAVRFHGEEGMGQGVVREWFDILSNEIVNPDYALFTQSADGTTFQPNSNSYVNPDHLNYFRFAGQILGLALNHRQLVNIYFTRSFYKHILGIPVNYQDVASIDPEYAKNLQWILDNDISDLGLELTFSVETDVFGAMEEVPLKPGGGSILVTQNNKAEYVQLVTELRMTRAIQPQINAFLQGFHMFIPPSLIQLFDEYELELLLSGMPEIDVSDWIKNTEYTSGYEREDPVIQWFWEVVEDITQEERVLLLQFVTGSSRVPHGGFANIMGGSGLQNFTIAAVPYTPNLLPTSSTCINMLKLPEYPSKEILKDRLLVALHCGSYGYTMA
inactive: vemurafenib 0.066 | [1] 0.07 | barasertib 0.081 | [2] 0.069 | volasertib -0.058 | [3] 0.039 | [5] 0.252 | saracatinib 0.025 | sotrastaurin -0.154 | alvocidib -0.177 | Tubastatin A 0.006 | [6] -0.042 | defactinib -0.06 | [7] 0.278 | encorafenib -0.057 | [8] 0.18 | alisertib 0.061 | [9] 0.045 | gefitinib -0.152
active: [4] -0.657
